Screens as filed in PubChem.
The list is not random: actives were taken first. Their share in the collection is about 5.5%.
RORgamma inh: inhibitors of mouse ROR gamma transcriptional activity. P51450. Potency, µM (series often up to 53.6 µM), hits mostly inhibitors. hit rate 5.4% among 310,000. Drosophila S2 Gal4-RORgamma UAS-luciferase reporter, 20 h; also: nearly all actives have a fitted effect of over 60% in size
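Luciferase reporter read in Schneider cells carrying Gal4-RORγ (mouse) and UAS-Photinus luciferase; cells given compound 1 h before 700 uM copper sulfate induction, then incubated 20 h at ambient temperature.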
Gal4-VP16 FLuc: counter-screen for ROR gamma inhibitors: Gal4-VP16 reporter; Potency, µM (top dose mostly 53.6 µM), hits mostly inhibitors; Drosophila S2 Gal4-VP16 UAS-luciferase, luminescence, 20 h; hit rate 3.5% among 310,000;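 also: Gal4-VP16 expression switched on by copper sulfate through the metallothionein promoter; nearly all actives have a fitted effect of over 50% in size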
CtBP-E1A inh: blocks the CtBP interaction with E1A; AlphaScreen GST-E1A/His-CtBP binding, 1536-well; hits give low values; activity change, % (no concentration beside the values); hit rate 0.49% among 340,000; AID 651724; in the data active = activity change below about -65%; inconclusive = mostly about -30% to -63%
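AlphaScreen with 125 nM GST-E1A and 125 nM His-CtBP (5X stocks) in Tris pH 8.0, 300 mM NaCl, BSA, Tween 20, TCEP. Compounds preincubated 2 h at 37 deg C, then glutathione donor/nickel acceptor beads added for 1 h at 37 deg C in dark.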
MBNL1 CUG block: inhibitors of human MBNL1 binding to CUG repeat RNA. AID 2675. Potency, µM (titrated, usually from 57.5 µM), most hits filed as inhibitors. Q9NR56. hit rate 0.036% among 280,000. TR-FRET MBNL1-His/biotin-(CUG)12 binding, 665/545 ratio; active = well fitted inhibition curve with a large enough effect in the signal ratio, with a control signal flat, not every such curve was filed as active; inconclusive = small, poorly fitted or top-dose-only effect, or effect the other way, or a change in a side signal; inactive = no such curve, though single readings can be large or run the other way; the % refers to the signal ratio
Target sequence (Q9NR56 whole entry, looked up): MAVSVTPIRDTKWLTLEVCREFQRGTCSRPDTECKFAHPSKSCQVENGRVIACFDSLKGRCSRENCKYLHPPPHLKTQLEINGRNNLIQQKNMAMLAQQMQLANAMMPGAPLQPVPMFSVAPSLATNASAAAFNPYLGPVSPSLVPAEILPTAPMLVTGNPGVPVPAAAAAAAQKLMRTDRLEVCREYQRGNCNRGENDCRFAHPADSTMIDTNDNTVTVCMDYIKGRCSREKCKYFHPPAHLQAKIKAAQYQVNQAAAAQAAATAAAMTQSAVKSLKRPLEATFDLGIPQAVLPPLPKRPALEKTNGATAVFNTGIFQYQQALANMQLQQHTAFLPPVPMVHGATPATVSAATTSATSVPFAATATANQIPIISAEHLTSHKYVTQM
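Compounds (final 92 nM to 58 uM) are added to His-tagged MBNL1 and biotin-(CUG)12, then terbium anti-His antibody and streptavidin-XL665 (5 nM final). After 60 min at room temperature, the 665/545 nm ratio is read.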
Six1-Eya2 blk: blocks human Six1 binding to Eya2 | Q15475+O00167 | hit rate 0.56% among 360,000 | AlphaScreen GST-Six1/His-Eya2 binding, biochemical; hits give low values | activity change, % (test concentration not listed); in the data active = activity change below about -65%; inconclusive = mostly about -30% to -63%
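Homogeneous AlphaScreen proximity assay pairing GST-Six1 with His-tagged Eya2 (added as 5X mix: 250 nM and 500 nM) in 50 mM Tris pH 8.0, 300 mM NaCl, 1 mM TCEP. Glutathione donor and nickel acceptor beads; 1 h, 37 °C, dark.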
CBFb RUNX1 block: inhibitors of human CBF-beta and RUNX1 interaction; Q01196+Q13951; AlphaScreen CBFb-His/RUNX1-biotin binding, biochemical; Potency, µM (titrated, usually from 59.8 µM), most hits filed as inhibitors; 230,000 tested, under 10 active; AID 1477
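His-tagged CBF-beta and biotinylated RUNX1 (30 nM each) were premixed 20 min at room temperature, exposed to compound for 15 min, then given nickel-chelate and streptavidin AlphaScreen beads (50 ng each). After 90 min, AlphaScreen signal was read.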
Hits are given with their value; i = inactive; ? = inconclusive; nt = no result given; [ ] = remark or other dose. Unless noted, calls follow the shape of the dose curve; as a rule, active = well fitted curve in the direction sought with a large enough effect; inconclusive = small, poorly fitted or top-dose-only effect, or another doubt; inactive = no such curve, though single readings can be large; an effect the other way counts as inactive or inconclusive.

SMILES	RORgamma inh	Gal4-VP16 FLuc	CtBP-E1A inh	MBNL1 CUG block	Six1-Eya2 blk	CBFb RUNX1 block
CC1CCN(C(=S)c2cn(Cc3ccc(F)cc3)c3ccccc23)CC1	5µM	11µM	i	i	i	i
CC(C)c1ccc(-c2cc(C(=O)NN3CCN(C)CC3)c3ccccc3n2)cc1	11µM	14µM	i	i[11.5 µM]	i	i
O=C(Cc1ccc(S(=O)(=O)N2CCOCC2)s1)N1CCN(S(=O)(=O)c2ccccc2[N+](=O)[O-])CC1	nt	nt	i	nt	i	nt
CCC(C)Nc1nc(-c2ccccn2)nc2ccccc12 (configuration not stated)	0.71µM	3.5µM	i	i	?	nt
Oc1c(Br)cc(Br)c2cccnc12	0.28µM	i	-78	nt	-75	i
Cc1c(CCO)c(=O)n2n1CCCC2	nt	nt	i	nt	i	nt
CN(C(=O)CSc1ncnc2ccccc12)C1CCCCC1	nt	nt	i	nt	i	nt
COCc1c(C(=O)Nc2cccc(S(=O)(=O)N3CCCCC3)c2)oc2ccccc12	nt	nt	i	nt	i	nt
O=C(NC(=S)N1CCN(c2ccc(O)cc2)CC1)c1ccco1	nt	nt	i	nt	i	nt
Cc1ccc(C(C)C)cc1S(=O)(=O)NCc1cccnc1	?	18µM	i	i	i	i
CC(Sc1nncn1C)C(=O)Nc1nnc(-c2ccccc2)s1 (configuration not stated)	?	i	i	i	i	i
COc1ccc(-c2noc(CN(Cc3nccn3C)C(C)C)n2)cc1	?	i	i	i	i	i
COc1cccc(S(=O)(=O)Nc2ccc(C(=O)N3CCCCCC3)cc2)c1	8.9µM	8.9µM	i	i	i	i
COC(=O)[C@@H](NC(=O)O[C@@H]1C(=O)c2ccc(OC)cc2O[C@H]1c1ccc2c(c1)OCO2)C(C)C	i	i	nt	nt	nt	i
COc1cc2c(c3oc(=O)cc(CC(=O)O)c13)CCC(C)(C)O2	i	i	nt	i	i	nt
O=C(NNC(=O)C12CC3CC(CC(Cl)(C3)C1)C2)c1ccncc1	nt	nt	i	nt	i	nt
C[C@H]1CNC(=O)C(=O)N1C[C@H](Cc1ccc(O)cc1)NC(=O)CC12CC3CC(CC(C3)C1)C2	i	i	i	i	i	nt
C/C(CC(=O)c1ccccc1)=N\NC(=O)CC#N	4µM	?	i	i	i	i
O=C(CN1CCN(C(=O)c2ccccc2)CC1)Nc1ncc(Br)cc1Br	i	i	i	i	i	i
O=C(NCC1CCCO1)C1CC(=O)N(c2ccc(Cl)cc2)C1 (configuration not stated)	i	i	i	i	i	nt
COc1ccc(/C=N/OC/C(O)=C(\C#N)c2nc3ccccc3[nH]2)cc1	11µM	?	i	i	i	i
CSc1ncccc1C(=O)OC(C)C(=O)Nc1cccc(S(=O)(=O)N2CCOCC2)c1 (configuration not stated)	nt	nt	i	nt	i	nt
CC(C)(C)c1ccc(OCc2ccc(C(=O)N/N=C3\CC4CC=CC34)cc2)cc1 (configuration not stated)	7.9µM	4.5µM	i	i	i	i
O=C(O)c1ccc(S(=O)(=O)N2CCCc3ccccc32)cc1	i	i	i	i	i	nt
O=C(c1ccccc1O)N1N=C(c2ccccc2)CC1(O)C(F)(F)F (configuration not stated)	8.9µM	?	i	i	i	i
SMILES	RORgamma inh	Gal4-VP16 FLuc	CtBP-E1A inh	MBNL1 CUG block	Six1-Eya2 blk	CBFb RUNX1 block
c1ccc2nc(-c3ccncc3)ccc2c1	i	i	i	?	i	i
COc1ccc2cc(C(=O)C3CCCN(Cc4ccccn4)C3)ccc2c1 (configuration not stated)	3.2µM	?	i	i	i	i
CCNC(=S)Nc1ccccc1-c1ccccc1	8.91µM	11.2µM	i	nt	i	i
COc1cc(/C=N/NC(N)=S)ccc1OC(=O)c1ccc(C)cc1	20µM	?	i	i	i	i
Nc1ncnc2nc(Cl)[nH]c12	i	i	nt	nt	nt	nt
Cc1ccc(C(=O)NC(=S)NNC(=O)c2ccc([N+](=O)[O-])cc2)cc1	?	11.2µM	i	i	i	nt
O=C(NCCOc1ccccc1)c1ccc2c(c1)OCO2	5µM	?	i	i	i	i
O=C(c1ccco1)N1N=C2CCCCCC2C1(O)C(F)(F)F (configuration not stated)	0.63µM	1µM	i	i	i	i
O=c1c2ccccc2[nH]c(=S)n1CC1CCCO1 (configuration not stated)	nt	nt	i	nt	i	nt
